# From PubChem BioAssay
# IMPase inh = membrane-permeable compound that blocks inositol monophosphatase. CHO-M1 cells, IP1 accumulation, HTRF TR-FRET ratio. inhibition (IP1 accumulation), % at 46.1 µM. 120,000 tested, under 10 active; active = well fitted curve in the direction sought with a large enough effect in the signal ratio, not every such curve was filed as active; inconclusive = small, poorly fitted or top-dose-only effect, or a change in a side signal; inactive = no such curve, though single readings can be large or run the other way; the % refers to the signal ratio;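 also: cells stimulated with carbachol in lithium chloride buffer; plate controls were DMSO basal wells for no effect and reference inhibitor wells for full effect; higher means more IMPase inhibition seen as more IP1 and lower FRET ratio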
# Target sequence (P97697 whole entry, looked up): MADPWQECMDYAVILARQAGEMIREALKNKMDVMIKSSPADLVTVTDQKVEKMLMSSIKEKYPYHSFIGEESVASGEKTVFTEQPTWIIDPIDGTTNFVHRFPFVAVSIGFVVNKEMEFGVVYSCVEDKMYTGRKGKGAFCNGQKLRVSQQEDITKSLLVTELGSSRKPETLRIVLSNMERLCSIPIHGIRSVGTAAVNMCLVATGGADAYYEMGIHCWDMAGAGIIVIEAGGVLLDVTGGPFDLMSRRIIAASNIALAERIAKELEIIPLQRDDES
#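 CHO-M1 cells (CHO stably expressing M1 receptor), compound up to 46 uM final, stimulated with carbachol (50 uM as added) in buffer with 50mM LiCl, pH 7.4, 30 min at 37C. Cytosolic IP1 read by TR-FRET; AC50 from Hill fits.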
# PNC assembly inh = blocks assembly of the perinucleolar compartment | PC3M PTB-GFP, PNC prevalence imaging, 16 h; active compounds read low | activity change (PNC), negative = inhibition, % at 10 µM | 3.1% of 140,000 active | AID 2417;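 active = readout at or below -70, meaning at least 70% loss of cells showing the perinucleolar compartment, a nuclear body marking cancer cells; inconclusive = readout between -30 and a set limit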;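 also: plate controls were DMSO wells for no effect and camptothecin positive control wells for full effect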
#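 Compounds are pinned in duplicate onto adhered PC3M cells stably expressing GFP-tagged PTB and incubated 16 h at 37 C. Cells are then fixed, nuclei stained with Hoechst, and PNC-positive cells counted.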
# IMPase Li cell = cell-permeable IMPase inhibitors with lithium potentiation. CHO-M1 cells, IP1 TR-FRET (IP-One), carbachol + lithium. Potency, µM (titrated, usually from 59.4 µM), without a hit: top-dose activity, negative = IMPase inhibition, hits mostly inhibitors. 0.35% of 210,000 active; active = well fitted inhibition curve with a large enough effect; inconclusive = small, poorly fitted or top-dose-only effect; inactive = no such curve, though single readings can be large or run the other way;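 also: IP1 builds up when IMPase is blocked and the TR-FRET signal falls; potency is read from the fitted curve at half-maximal effect; plate controls were basal vehicle for no effect and high inhibitor control for full effect; nearly all actives have a fitted effect of over 50% in size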
#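 Concentration–response in CHO-M1 cells, lithium-potentiated; 30 min at 37C. IP1 detected by competitive TR-FRET after 10 min lysis at RT. Hill-fitted AC50.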
# ALDH1A1 block = inhibitors of human aldehyde dehydrogenase 1A1 | Purified ALDH1A1, NADH fluorescence, propionaldehyde substrate | AID 1030 | 7.3% of 220,000 active | Potency, µM (series often up to 75.3 µM), without a hit: at the top dose activity, negative = inhibition, hits mostly inhibitors;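 also: potency is read from the fitted curve at half-maximal effect; plate controls were no enzyme wells and a reference inhibitor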
# HPGD block = blocks human HPGD enzyme activity; purified HPGD, NADH fluorescence kinetic, PGE2 substrate; Potency, µM, for inactives: top-dose activity change, negative = inhibition, most hits filed as inhibitors; 4.3% of 150,000 active; also: potency is read from the fitted curve at half-maximal effect
# Target sequence (P15428 whole entry, looked up): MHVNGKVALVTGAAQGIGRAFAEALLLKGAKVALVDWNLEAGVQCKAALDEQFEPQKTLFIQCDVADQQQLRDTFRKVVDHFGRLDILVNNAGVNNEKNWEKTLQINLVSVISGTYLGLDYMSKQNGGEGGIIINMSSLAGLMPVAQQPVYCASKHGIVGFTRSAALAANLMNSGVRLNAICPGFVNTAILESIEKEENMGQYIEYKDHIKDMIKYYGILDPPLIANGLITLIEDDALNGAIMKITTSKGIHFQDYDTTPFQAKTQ
#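 20 nM HPGD preincubated 15 min at room temperature with compound in 50 mM Tris-HCl pH 8, 0.01% Tween 20. Started with 1 mM NAD+ and 30 uM prostaglandin E2; NADH fluorescence (360/450 nm) read 5 times over 30-s intervals, last minus first.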
# The depositor's hits bear a star; i = inactive; ? = inconclusive; . = not tested or not shown; [ ] = remark or other dose. Rows were chosen to be rich in hits. Some 11% of all compounds tested hit in one or more screens of this group. Unless noted, calls follow the shape of the dose curve; as a rule, active = well fitted inhibition curve with a large enough effect (not every such curve was filed as active); inconclusive = small, poorly fitted or top-dose-only effect, or another doubt; inactive = no such curve, though single readings can be large or run the other way. Unless noted, % is scaled to controls: 0 for no effect and ±100 for the full control effect.
SMILES,IMPase inh,PNC assembly inh,IMPase Li cell,ALDH1A1 block,HPGD block
CN(C)C(=S)SC(=S)N(C)C,.,.,18%,3.5µM*,-20%
N=C(N)n1cc(/C=N\N=C(N)N)cn1,.,.,-7%,-3%[13.5 µM],-13%
CN1C(=O)CCS(=O)(=O)[C@H]1c1ccc(Cl)cc1,4,.,8%,4%,0%
CCOc1c(Cl)cc(CNc2ccc(S(N)(=O)=O)cc2)cc1OC,.,-27,14%,-3%,25µM*
CCOC(=O)c1ccc(NC(c2ccc(N(C)C)cc2)P(=O)(OC(C)C)OC(C)C)cc1 (configuration not stated),.,.,12%,?,.
CCN1C(=O)NC(=O)/C(=C\c2ccc(N3CCOCC3)cc2OC)C1=O,0,3,-11%[38.3 µM],?,?
O=C(Nc1cccc(Cl)c1)OC1CN2CCC1CC2 (configuration not stated),.,.,.,12%,.
Oc1ccc(/C=N/NP(=S)(c2ccccc2)c2ccccc2)cc1,5,4,36%[38.3 µM],20µM*,32µM*
CC1=C2C(=O)[C@@H]3[C@@H](CC=C4C[C@@H](O)CC[C@@]43C)[C@H]2CC[C@@]12O[C@H]1C[C@H](C)CN[C@H]1[C@@H]2C,.,.,-5%,5%[13.5 µM],-6%
c1ccc(Nc2ccc3ccccc3c2)cc1,.,.,-22%,?,?
N#CC(C#N)=Cc1ccc(-c2ccccc2F)o1,.,-3,-11%,8.9µM*,-3%
O=C1NC(=O)N(CCC2=CCCCC2)C(=O)/C1=C/c1ccc(O)cc1,-1,-15,6%,0.79µM*,11µM*
CN1C2CCC1CC(NC(=O)c1nn(C)c3ccccc13)C2 (configuration not stated),.,.,7%,-13%,-15%
COc1cc(C=C2C(=O)NC(=O)NC2=O)ccc1O,.,.,.,19µM*,.
C[C@H]1O[C@@H](O[C@H]2[C@@H](O)C[C@H](O[C@H]3[C@@H](O)C[C@H](O[C@H]4CC[C@@]5(C)[C@H](CC[C@@H]6[C@@H]5CC[C@]5(C)[C@@H](C7=CC(=O)OC7)CC[C@]65O)C4)O[C@@H]3C)O[C@@H]2C)C[C@H](O)[C@@H]1O,.,-82*,-4%,6%,-4%
CCCCn1c(O)c(C(CC)=Nc2cccc(C(=O)O)c2)c(=O)[nH]c1=O,7,-90*,20%[38.3 µM],?,?
CCS(=O)(=O)N1N=C(c2cccc(NS(C)(=O)=O)c2)CC1c1ccccc1 (configuration not stated),.,.,2%,13µM*,.
COc1ccc(-n2c(C)nc3cc(C(=O)N4CCC5(CC4)OCCO5)ccc32)cc1,0,8,-4%[38.3 µM],?,13µM*
CC1=CCCC2C1(C)CCC(C)C2(C)CC/C(C)=C/C[n+]1cn(C)c2c(N)ncnc21 (configuration not stated),.,.,23%,18µM*,-7%
CCOC(=O)c1c(C)n(Cc2ccco2)c2ccc(O)cc12,34,17,-17%[38.3 µM],4µM*,22µM*
CN(C)c1ccc(C=C2C(=O)NC(=O)NC2=O)cc1[N+](=O)[O-],.,.,-8%,?,.
NC(=NCCc1ccc(I)cc1)SCCCc1cnc[nH]1,2,.,14%,-2%,-7%
CC(=O)Nc1ccc(N=Cc2c(O)n(Cc3ccco3)c(=O)[nH]c2=O)cc1,.,.,.,9.5µM*,.
Oc1c(Cl)c(Cl)c(Cl)c(Cl)c1Cl (tested in a mixture with another compound),.,.,-6%,4%[13.5 µM],.
CC(C)=C[C@H]1[C@@H](C(=O)OCc2cc3c(cc2Cl)OCO3)C1(C)C,.,.,10%,-13%[13.5 µM],-7%
SMILES,IMPase inh,PNC assembly inh,IMPase Li cell,ALDH1A1 block,HPGD block
CCOC(=O)c1cc(C)sc1/N=C/C1C(=O)NC(=S)NC1=O,.,.,?,7.1µM*,.
CCN1CCN(c2ccc(N)cc2)CC1,.,.,12%,-13%,.
COc1ccc(C(C)=O)cc1CC(C(=O)c1ccc(F)cc1)N(C)C (configuration not stated),-4,-93*,-9%,4%,-19%
C(=NC1CCCCC1)=NC1CCCCC1,.,.,6%,-8%,-1%
CCOC(=O)CSCCOc1ccc(C=C2C(=O)NC(=O)NC2=O)cc1OC,.,.,1%,13µM*,.
C/C(=N/OC(=O)N(C)C)c1ncc(C(F)(F)F)cc1N1CCOCC1,6,-84*,24%[38.3 µM],?,?
CC(C)(C)C(=O)CP(=O)(O)O,.,.,0%,2%[13.5 µM],-3%
Cc1ccc(-c2nn(C)c(=O)c3ccccc23)cc1CNC(=O)/C=C/c1ccccc1,1,?,15%[38.3 µM],22µM*,?
C=C1CC[C@H](O)C/C1=C/C=C1\CCC[C@]2(C)[C@@H]([C@H](C)CCCC(C)C)CC[C@@H]12,.,.,8%,?,?
COC[C@H]1OC(=O)c2coc3c2[C@@]1(C)C1=C(C3=O)[C@H]2CCC(=O)[C@@]2(C)C[C@H]1OC(C)=O,34,.,15%,28µM*,32µM*
O=C(CNC(=O)c1cccs1)OCC(=O)c1ccc([N+](=O)[O-])cc1,.,.,0%,0.32µM*,.
O=[N+]([O-])c1ccc2nc(CCCc3nc4ccc([N+](=O)[O-])cc4[nH]3)[nH]c2c1,.,.,0%,14µM*,.
CC(=O)c1ccc(OC(C)C)c(Cc2c(O)[nH]c(=S)[nH]c2=O)c1,.,.,9%,18µM*,.
[N-]=[N+]=CC(=O)CC[C@H](N)C(=O)O,.,.,-11%,3%[13.5 µM],-5%
NC(=S)N/N=C/c1coc2ccccc2c1=O,3,-5,10%,14µM*,-19%
O=P(O)(OP(=O)(O)c1ccccc1)c1ccccc1 (tested in a mixture with another compound),.,.,5%,0%[13.5 µM],-9%
O=C(O)C[O][Sb][O]CC(=O)O,.,.,2%,11%[13.5 µM],0%
NCCCNCCCCNCCCNC(=O)Cc1ccc(O)cc1,.,.,0%,6%[13.5 µM],-1%
CCC(=Nc1ccc(OC)cc1OC)c1c(O)[nH]c(=O)[nH]c1=O,3,-96*,2%[38.3 µM],-4%,25µM*
C[C@@H]1O[C@@H](O[C@H]2C[C@@H](O)[C@]3(CO)[C@H]4[C@H](O)C[C@]5(C)[C@@H](C6=CC(=O)OC6)CC[C@]5(O)[C@@H]4CC[C@]3(O)C2)[C@H](O)[C@H](O)[C@H]1O,.,-115*,.,-6%,-10%
O=c1[nH]c(=O)n(CCC2=CCCCC2)c(O)c1C=NCCN1CCNCC1,3,1,10%[38.3 µM],14µM*,-5%
CN1CCN(c2ccc(NC(=O)C(C)(C)C)cc2)CC1,3,-12,8%[38.3 µM],8%,-6%
NC[C@H](O)c1cc(O)c(O)cc1F,2,.,.,.,.
O=C(O)[C@H]1[C@H](C(=O)O)[C@H]2CC[C@@H]1O2,5,.,.,.,.
CC(C)[C@]1(O)[C@@H](OC(=O)c2ccc[nH]2)[C@]2(O)[C@@]3(C)C[C@@]4(O)O[C@@]5([C@H](O)[C@@H](C)CC[C@]35O)[C@]2(O)[C@]41C,.,.,4%,3%[13.5 µM],-7%
CN1C(=O)C(Cc2c[nH]c3ccccc23)C(=O)N(C)C1=O,3,-19,9%[38.3 µM],14µM*,?
